# Experimental data: article PMC4336329 (PLoS ONE, 2015)
# Hit rate of the full screen: of about 310,000 compounds, about 14,000 (4.5%) showed an effect of 50% or more. The effect is printed as a negative number. What follows is part of a selection rich in strong results, with near analogues and random picks from the rest.
# Target: human ether-à-go-go-related gene (hERG) potassium channel (human, UniProt Q12809)
# Assay: primary screen, population patch clamp on CHO cells stably expressing hERG; higher = less effect of the substance
# 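Further: peak tail current of the secondary pulse compared with the same well before compound.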
# Sequence of human ether-à-go-go-related gene (hERG) potassium channel (Q12809 whole entry, looked up): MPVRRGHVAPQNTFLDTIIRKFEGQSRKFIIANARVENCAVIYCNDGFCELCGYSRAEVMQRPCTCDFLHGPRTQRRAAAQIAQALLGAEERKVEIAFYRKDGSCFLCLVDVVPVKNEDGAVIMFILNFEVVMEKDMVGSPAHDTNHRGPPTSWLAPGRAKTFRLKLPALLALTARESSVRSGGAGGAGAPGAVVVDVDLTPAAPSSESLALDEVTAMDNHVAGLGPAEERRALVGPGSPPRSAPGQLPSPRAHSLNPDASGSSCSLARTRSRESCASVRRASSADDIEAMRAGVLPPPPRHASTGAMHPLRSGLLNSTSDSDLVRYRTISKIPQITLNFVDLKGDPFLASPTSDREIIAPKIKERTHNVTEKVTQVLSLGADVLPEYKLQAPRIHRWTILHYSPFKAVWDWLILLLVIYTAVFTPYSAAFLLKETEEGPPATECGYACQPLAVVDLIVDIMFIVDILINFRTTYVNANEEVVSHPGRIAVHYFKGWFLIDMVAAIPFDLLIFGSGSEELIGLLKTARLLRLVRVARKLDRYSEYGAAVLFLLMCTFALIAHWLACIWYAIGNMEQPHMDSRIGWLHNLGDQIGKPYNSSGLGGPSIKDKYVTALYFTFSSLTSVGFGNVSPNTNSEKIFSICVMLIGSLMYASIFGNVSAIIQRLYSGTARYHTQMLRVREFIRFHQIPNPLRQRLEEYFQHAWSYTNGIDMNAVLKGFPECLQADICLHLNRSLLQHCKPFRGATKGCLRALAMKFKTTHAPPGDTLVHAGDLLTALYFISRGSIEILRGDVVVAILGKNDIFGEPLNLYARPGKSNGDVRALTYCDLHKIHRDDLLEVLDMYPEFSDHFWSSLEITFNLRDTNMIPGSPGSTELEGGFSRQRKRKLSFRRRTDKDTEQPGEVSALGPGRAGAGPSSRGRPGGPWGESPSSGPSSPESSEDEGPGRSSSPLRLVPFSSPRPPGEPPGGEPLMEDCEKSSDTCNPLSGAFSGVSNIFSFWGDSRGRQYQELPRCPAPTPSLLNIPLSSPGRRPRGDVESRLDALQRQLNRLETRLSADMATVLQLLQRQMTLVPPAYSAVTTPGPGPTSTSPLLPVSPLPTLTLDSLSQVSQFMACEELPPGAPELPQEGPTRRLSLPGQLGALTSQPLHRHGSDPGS
row,SMILES,"hERG current change (%, negative = inhibition) at 10uM [%]"
1,O=C(COC(=O)Cc1cn2ccsc2n1)Nc1nc2ccccc2s1,8.88
2,Cc1ccccc1CC1(CO)CCCN(C(=O)Cc2c(F)ccc(F)c2F)C1 (stereo not drawn),-0.736
3,C=CCOc1ccc(CNn2cn[nH]c2=S)cc1OCC,12.7
4,O=C(CSc1nc(-c2cccs2)nc2ccccc12)NC1CCS(=O)(=O)C1 (stereo not drawn),6.45
5,O=C(CNC(=O)c1ccc(OC(F)F)cc1)NCC1(N2CCOCC2)CCCCC1,-68.5
6,CCN(CC(=O)NCc1ccc(F)cc1)C(=O)COc1ccc(C)c(C)c1,-53.6
7,COc1cc(C(=O)Nc2ccc3c(c2)OCO3)ccc1-n1cnnn1,-15.6
8,O=S(=O)(c1ccc(F)cc1)c1nc(-c2ccccc2F)oc1N1CCCCC1,-20
9,CC(C)N(CCn1c(SCC(=O)Nc2cccnc2Cl)nc2ccccc2c1=O)C(C)C,-69.7
10,CC1CC(C)CN(S(=O)(=O)c2ccc3c(c2)CC(C)N3C(=O)C2CCC2)C1 (stereo not drawn),4.7
11,S=c1[nH]c(-c2ccccc2)cs1,66.4
12,C=CCNCCCCOc1ccc(OCc2ccccc2)cc1.O=C(O)C(=O)O,-42.1
13,COc1ccccc1NC(=O)c1ccc(S(=O)(=O)N2CCCC2)cc1,-20.3
14,CC1=CC(=O)C=C(C)C1=NOC(=O)c1cccc([N+](=O)[O-])c1,9.59
15,O=C(NC1CC2CCCC(C1)N2CC(=O)N1CCCc2ccccc21)C1CCCCC1 (stereo not drawn),-70.6
16,CCCNc1c(NS(=O)(=O)c2ccc(C)cc2C)c(=O)oc2ccccc12,-52.2
17,CCN(CC)C(=O)C1CCN(Cc2cn(C)nc2-c2ccc(Oc3ccccc3)cc2)CC1,-46.9
18,CN(CC(=O)N1CCN(c2ccccn2)CC1)S(=O)(=O)c1ccc(Br)cc1,-54.8
19,CCc1ccc(-c2csc(NC(=O)c3cccnc3)n2)cc1,-3.93
20,O=C(O)c1c2c(nc3ccc(S(=O)(=O)N4CCC(C(=O)NC5CCCC5)CC4)cc13)CCCCC2,9.65
21,CN1CCN(CCCNC(=O)Cn2nc(-c3ccccc3)ccc2=O)CC1,14.1
22,COc1cccc(-c2cnc(NCc3cc(Cl)ccc3O)n2C)c1.O=C(O)C(=O)O,-24.1
23,O=C(Nc1ccccc1N1CCCC1)c1cc(Cl)ccc1Cl,-2.72
24,CCCCCc1cc(=O)oc2c(C(CCN(CC)CC)c3ccc(OC)cc3)c(OC)cc(OC)c12 (stereo not drawn),-55.2

row,SMILES,"hERG current change (%, negative = inhibition) at 10uM [%]"
1,O=C(COC(=O)c1cc([N+](=O)[O-])ccc1N1CCOCC1)NCCc1ccccc1,-45.4
2,O=C(CSc1nc(O)cc(=O)[nH]1)N1c2ccccc2Sc2ccccc21,8.9
3,COCCn1c(SCC(=O)Nc2cc(C(C)(C)C)nn2-c2ccccc2)nnc1-c1ccncc1,-60
4,CC(=O)Nc1ccc(CN2CCCC(C(=O)c3ccc(C(F)(F)F)cc3)C2)cc1 (stereo not drawn),-77.3
5,CCOC(=O)C1(CC)CC(CSc2nc3ccccc3[nH]2)OC1=O.Cl (stereo not drawn),-2.61
6,COc1ccc(C(c2nnnn2Cc2ccc(F)cc2)N2CCN(c3ccccc3)CC2)cc1 (stereo not drawn),-4.37
7,COc1ccc(CNS(=O)(=O)CCNC(=O)c2cccc(OC)c2)cc1,-78.1
8,COc1ccc(CNC(=O)c2cccc(-c3ccc(C)c4ccccc34)n2)cc1,-24
9,COc1cc(C(C)=O)ccc1OC(=O)c1cc2cccc(OC)c2oc1=O,2.53
10,CCCCNCCOc1ccccc1-c1ccccc1.O=C(O)C(=O)O,-28.2
11,CCOc1cccc(CN2CCCC(N3CCc4cc(OC)c(OC)cc4C3)C2)c1O (stereo not drawn),-39.3
12,Cc1ccc(-c2cc(C(=O)NCc3ccccn3)no2)cc1,0.477
13,O=C(Cc1c(O)c2ccccc2[nH]c1=O)NC1CCCCCC1,3.69
14,C=CCN1C(=O)C2C(C(=O)NCc3ccccc3)C3(C)C=CC2(O3)C1C(=O)NC(C)(C)C (stereo not drawn),19.5
15,Cc1nc2c(C)cccc2c2c1CCS2,0.813
16,CC(C)c1ccc(Oc2cccc(C(=O)/C(C#N)=C/N(C)C)c2)cc1,-14.6
17,CCN(CC)S(=O)(=O)c1ccc(Oc2ccccc2OC)cc1,-65.3
18,CCN(CC)c1ccc(NC(=O)CN2CCN(c3nc(C)cc(C)n3)CC2)cc1,-21.7
19,CCOc1ccc(Cl)cc1CNCCCSc1nc(C)cc(C)n1.Cl,-59.6
20,O=C(CSc1nnc(-c2ccco2)n1Cc1ccco1)NCc1cccs1,-33.1
21,Cc1ccc(-n2cc(CNC(C)Cn3cncn3)c(-c3ccc(F)cc3)n2)cc1 (stereo not drawn),-60.7
22,CN1C(C(=O)NCc2ccco2)CC2Cn3c(nc4cc(Cl)c(Cl)cc43)C21 (stereo not drawn),-43.2
23,COc1ccc(C2NN=C(c3ccc(C)cc3)S2)cc1 (stereo not drawn),4.2
24,CCC(C)c1ccc(NC(=O)CSc2nncn2N)cc1 (stereo not drawn),-27.5

row,SMILES,"hERG current change (%, negative = inhibition) at 10uM [%]"
1,CCc1cc2cc(C)ccc2nc1SCC(=O)N1CCN(C(=O)c2ccco2)CC1,-53.4
2,CSc1nnc2n(C)c3c(c(=O)n12)C1(CCCC1)Cc1ccccc1-3,2.33
3,CCn1c(SCC#N)nc2ccccc2c1=O,2.7
4,O=C(CCC(=O)c1ccc(Br)cc1)Nc1ccc(F)cc1,23.7
5,CC(=O)CCC(=O)N1CCCC(CNC(=O)c2ccc(-c3ccccc3)cc2)C1 (stereo not drawn),-13.8
6,CC#CC[N+](C)(C)CCCCCCCCCC.[Br-],-48.8
7,CCn1cc(C(=O)O)c(=O)c2cnc(N3CCN(C(=S)Nc4ccccc4Cl)CC3)nc21,-4.66
8,COc1cc([N+](=O)[O-])ccc1NC(=O)Nc1ccc2c(c1)OCCO2,25.3
9,CNC(=O)/C(=C/c1ccc2c(c1)OCO2)NC(=O)c1ccc(Br)cc1,-63.4
10,Cl.O=C(c1ccco1)N(CCCN1CCOCC1)c1nc(-c2ccc(Cl)cc2)cs1,-13.4
11,COC(=O)C(CC(C)C)NC(=O)c1ccc([N+](=O)[O-])cc1 (stereo not drawn),-23.2
12,CCCCN(C(=O)COc1ccc(C)cc1OC)c1c(N)n(CCC)c(=O)[nH]c1=O,4.7
13,Fc1cccc(Cl)c1Cn1nnc(-c2ccc3c(c2)OCO3)n1,-1.37
14,CCOC(=O)N1CCN(C(=O)C2CCC(=O)N(Cc3cccc(C(F)(F)F)c3)C2)CC1 (stereo not drawn),-11.1
15,CCN(CC)S(=O)(=O)c1ccc(N2CCOCC2)c(NC(=O)c2ccccc2)c1,-25.6
16,COc1ccc(S(=O)(=O)N2CCCCCC2)cc1C(=O)N(C)Cc1ccc(Cl)cc1Cl,-23.1
17,CCOCCCNC(=S)N1CCCN(c2nc3cc(C)c(C)cc3cc2C#N)CC1,-36.4
18,Cc1cc(-c2ccccc2)nc(N2CCC(C(=O)NC(C)C)CC2)n1,4.06
19,CCN(CC(=O)NCc1ccc(F)cc1)C(=O)/C=C/c1ccc(OC)cc1,-48
20,CC(C)CNC(C(=O)Nc1ccc([N+](=O)[O-])cc1Br)c1ccccc1.O=C(O)C(=O)O (stereo not drawn),-9.16
21,Cc1cc(N2CCOCC2)n2cc(-c3ccc(F)cc3)nc2n1,-69
22,O=C(CCC(=O)N1CCN(c2ccc(O)cc2)CC1)c1cccs1,-3.11
23,CCCCn1c(CN2CCN(C(=O)c3ccco3)CC2)nc2c1c(=O)n(C)c(=O)n2C,-34.1
24,Cc1cc(C)c2[nH]c(C(=O)N3CCC(n4nccc4NC(=O)C4CC4)CC3)c(C)c2c1,-44.6

row,SMILES,"hERG current change (%, negative = inhibition) at 10uM [%]"
1,Brc1c(-c2ccccc2)nc2n1Cc1ccccc1-2,21.8
2,Nc1nonc1C(=Nc1ccc(Br)cc1)NO,8.76
3,COc1ccc(CC(=O)N2CC(C)CC(C)C2)cc1OC (stereo not drawn),5.21
4,COc1ccccc1C(=O)NCCC(=O)OCC(=O)Nc1ccc(S(N)(=O)=O)cc1,-2.51
5,O=C(C[n+]1cc(-c2ccccc2)n2c1CCC2)c1cccs1.[Br-],-3.31
6,CC(C)=CCN1CCN(Cc2cccn2-c2nccs2)CC1CCO (stereo not drawn),-34.1
7,O=C(c1cc2ccccc2o1)N1CCN(Cc2ccc3c(c2)OCO3)CC1,-22.1
8,COc1ccccc1N(C)C(=O)c1cc(S(=O)(=O)N2CCCC2)cn1C,-3.55
9,COc1ccc(CCNc2nc(C)cc(C)n2)cc1OC.Cl,17.4
10,CC(=O)c1cn(-c2ccc(Cl)cc2)c(=O)n(Cc2ccc(F)cc2)c1=O,1.04
11,NC(=O)c1cc([N+](=O)[O-])ccc1N1CCN(Cc2ccccc2)CC1,-41.8
12,COC(=O)Cn1cc(C(=O)c2ccccc2F)c2ccccc21,-1.29
13,COc1ccc(CN2CCC(C(=O)c3cccc(Cl)c3)CC2)cc1,-78.7
14,COc1cc(CC(=O)OCC(=O)Nc2cc([N+](=O)[O-])ccc2F)cc(OC)c1OC,-38.9
15,COc1ccc(CCNC(=O)C(=O)NCC2OCCN2S(=O)(=O)c2ccc(OC)cc2)cc1 (stereo not drawn),-47.3
16,CCC(=O)Nc1cccc(C(=O)/C=C/c2ccccc2)c1,-37
17,COc1ccc(C(=O)OCCc2sc[n+](CC(=O)c3ccccc3)c2C)cc1.[Br-],-48.9
18,CCCOc1ccccc1N/C(=N/c1nc(C)cc(C)n1)NC(=O)COc1ccc(OC)cc1,-10
19,O=C(COc1ccc(Cl)cc1)N1CCCCC1,-5.82
20,CCN(CC(=O)Nc1cc(Cl)ccc1C)C(=O)CN1C(=O)NC2(CCCC2)C1=O,8.3
21,Cc1nn(Cc2ccccc2)c(C)c1C(=O)N1CCN(CC(=O)Nc2ccc(F)cc2)CC1,-62.6
